Source: PubChem
VACV mCherry inh: vaccinia inhibition (mCherry reporter) | Vaccinia virus mCherry reporter infection, fluorescence | hit rate 0.63% among 310,000 | AID 720579 | Potency, µM (series often up to 36.5 µM), most hits filed as inhibitors; calls by dose curve; tested in A549 cells; also: nearly all actives have a fitted effect of over 35% in size
HCMV antiviral: human cytomegalovirus inhibition. HFF cells, HCMV-luciferase reporter, 72 h; stronger effect = lower value. activity change, negative = inhibition, % at 57.5 µM. hit rate 4.5% among 410,000. AID 1259415; in the data active = activity change below about -60%; inconclusive = no clear call, values can overlap the other calls; inactive = above about -39%
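HFF cells seeded 16 h at 37C, treated with compounds, infected with luciferase-reporter HCMV at MOI 1 PFU/cell; luciferase read at 72 h post infection, normalized to buffer-only and Salinomycin controls.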
Vaccinia Venus: vaccinia inhibition (Venus reporter) | AID 720580 | Vaccinia virus Venus reporter expression, fluorescence | Potency, µM (doses to about 36.5 µM), hits mostly inhibitors | hit rate 0.46% among 330,000; calls by dose curve; tested in A549 cells; also: nearly all actives have a fitted effect of over 30% in size
HCV inh: inhibitors of hepatitis C virus infection; Huh7.5.1 HCVcc-Cre infection, luciferase reporter, 44 h; hit rate 3.4% among 340,000; AID 651820; Potency, µM (series often up to 41.8 µM), usual class: inhibitors; active = well fitted inhibition curve with a large enough effect; inconclusive = small, poorly fitted or top-dose-only effect, or another doubt; inactive = no such curve, though single readings can be large or run the other way
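Antiviral activity was scored by luciferase reporter output from cells infected with HCVcc-Cre (~0.5 moi) in presence of compound, 44 h infection period, cells seeded 1,000/well 4 h prior.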
FMDV antiviral: blocks foot and mouth disease virus | FMDV antiviral cell-based qHTS | Potency, µM (doses to about 57.9 µM), hits mostly inhibitors | hit rate 1.2% among 410,000; calls by dose curve; tested in HEK293T cells; also: read-out not given here; nearly all actives have a fitted effect of over 45% in size
A number is an active result; – = inactive; ? = inconclusive; · = not tested or not shown; [ ] = another dose, or the depositor's remark. Rows were chosen to be rich in hits. Some 7.3% of all compounds tested hit in one or more screens of this group.

SMILES | VACV mCherry inh | HCMV antiviral | Vaccinia Venus | HCV inh | FMDV antiviral
CCN(C(=O)c1cccn(Cc2cccc(Cl)c2)c1=O)c1ccccc1 | – | – | – | · | –
CC(C)n1cnc2c(Nc3cccc(Cl)c3)nc(NCCCO)nc21 | ? | – | 10µM | 11µM | –
COc1ccc(-c2nc3ccccc3nc2-c2ccc(OC)c(OC)c2)cc1OC | · | – | · | – | –
CC1CCN(S(=O)(=O)c2ccc3nc(Nc4cccc(C(F)(F)F)c4)ccc3c2)CC1 | –[7.34 µM] | -100 | –[7.34 µM] | · | –
CC#CC[N+](C)(C)CCCCCCCC | – | – | – | – | –
Cc1cc(C(=O)COc2cccc([N+](=O)[O-])c2)c(C)n1C1CC1 | · | ? | · | 11.2µM | –
COc1ccc(OC)c(NC(=O)c2c(NCc3ccc(C)o3)sc3c2CCC(C)C3)c1 (stereo unspecified) | – | – | – | · | –
CCOC(=O)N1CCc2c(sc3c2c(=O)n(Cc2ccccc2)c(=O)n3CC(=O)Nc2ccc(F)cc2)C1 | – | – | – | · | –
O=C(Nc1cccc(NC(=O)c2ccco2)c1)c1cccc(Br)c1 | – | -90 | – | – | –
CCc1cc(C(=O)N2CCOc3ccc(CN4CCN(Cc5ccccn5)CC4)cc3C2)no1 | – | · | – | · | –
C/C(=C\COc1ccc2ccc(=O)oc2c1)CC[C@@H](O)C(C)(C)O | – | – | – | – | –
CC1Sc2ccc(S(=O)(=O)N3CCC(C(=O)NCCc4ccccc4)CC3)cc2NC1=O (stereo unspecified) | – | – | – | ? | –
Oc1ccccc1CNc1cccc2cccnc12 | – | – | – | – | –
CCCCN(c1ccccc1)S(=O)(=O)c1cc2c3c(c1)C(C)C(=O)N3CCC2 (stereo unspecified) | – | ? | – | · | –
COc1cccc(CN(C)C(=O)c2cccc(S(=O)(=O)N3CCN(c4ccc(F)cc4)CC3)c2)c1OC | ? | -79.6 | – | ? | 20µM
O=C(Nc1nc2ccc(F)cc2s1)C1CCN(S(=O)(=O)c2cc([N+](=O)[O-])ccc2Cl)CC1 | ? | – | ? | 32µM | 20µM
Cc1ccc(C)c(OCC(O)CN2CCN(CCN3C(=O)c4cccc5cccc(c45)C3=O)CC2)c1 (stereo unspecified) | ? | -84 | ? | ? | 25µM
NC1=CC(=O)C(=O)c2ccccc21 | 14.1µM | -63.6 | ? | ? | 39.8µM
CNc1ncncc1-c1ccccc1C | · | · | · | · | –
COC(=O)c1nc(N2CCN(S(=O)(=O)c3ccc(C)cc3)CC2)c2ccccc2n1 | – | · | – | · | ·
O=C(NCC(c1ccco1)N1CCCCC1)c1ccc(COc2ccccc2)cc1 (stereo unspecified) | – | – | – | 12.6µM | ?
C[n+]1ccccc1/C=C/c1ccc([N+](=O)[O-])cc1 | ? | – | – | 10µM | –
Cc1ccc(NC(=O)C2CCC(CNC(=O)[C@@H]3Cc4ccccc4CN3)CC2)cc1 (stereo partly specified) | · | ? | · | – | –
O=C(Nc1ccc(Cl)cc1)Nc1nnc(CSCc2ccccc2Cl)s1 | · | -91.2 | · | ? | ?
COc1ccc(CN2CCCC(Cn3cc(C(=O)N4CCCC4)nn3)C2)c(O)c1 (stereo unspecified) | – | · | – | · | –
SMILES | VACV mCherry inh | HCMV antiviral | Vaccinia Venus | HCV inh | FMDV antiviral
NCC1O[C@@H](OC2C(N)CC(N)C(O)C2O[C@@H]2OC(CO)C(O)C2O)C(N)C(O)C1O (stereo partly specified) | – | · | – | · | ?
Cc1ccc(Cl)cc1NC(=O)NCc1ccccn1 | · | – | · | – | –
Cc1ccc(OCC(=O)c2cc(C)n(CC(F)(F)F)c2C)c([N+](=O)[O-])n1 | – | – | – | ? | –
Cc1ccc(S(=O)(=O)Nc2cccc3cccnc23)c([N+](=O)[O-])c1 | ? | -98 | ? | ? | ?
O=c1cc(-c2ccccc2Cl)oc2cc(O)cc(O)c12 | – | – | – | –[8.37 µM] | –
Oc1ccccc1/C=N/N1CCN(c2ccccn2)CC1 | ? | – | – | – | –
CC1CC(C)CN(C(=O)/C=C/c2ccc([N+](=O)[O-])s2)C1 (stereo unspecified) | ? | -87 | ? | ? | ?
CC(C)(C)C(=O)Nc1c(C(=O)N2CCN(c3ccc(F)cc3)CC2)oc2ccccc12 | – | -82 | – | · | –
Cc1c(O)ccc2c(CN3CCN(Cc4ccccc4)CC3)cc(=O)oc12 | · | -62 | · | – | ?
COc1ccccc1CNc1nc(NCc2ccc(C(C)C)cc2)c2sccc2n1 | – | ? | – | · | ?
Cc1ccccc1Cc1c(C)nc2nc(SCC(=O)NCCCN3CCCCC3)nn2c1C | – | · | – | – | –
c1ccc(-n2cnc3cc(NCc4ccco4)ccc32)cc1 | – | -86 | ? | ? | –
